Results published in PubChem BioAssay.
“And” between values parts separate entries of the source, which are not always exact repeats. Identical values can stand only once.

biological target: Torsin-1A (Homo sapiens) (UniProt O14656); assay: torsin A binders from cell lysate, primary screen, small-molecule microarray, wild-type, 635/667 nm (AID 1149); settings: COS7 hTOR1A-WT lysate, 635 nm fluorescence, higher = more signal
Sequence (O14656 whole entry, looked up): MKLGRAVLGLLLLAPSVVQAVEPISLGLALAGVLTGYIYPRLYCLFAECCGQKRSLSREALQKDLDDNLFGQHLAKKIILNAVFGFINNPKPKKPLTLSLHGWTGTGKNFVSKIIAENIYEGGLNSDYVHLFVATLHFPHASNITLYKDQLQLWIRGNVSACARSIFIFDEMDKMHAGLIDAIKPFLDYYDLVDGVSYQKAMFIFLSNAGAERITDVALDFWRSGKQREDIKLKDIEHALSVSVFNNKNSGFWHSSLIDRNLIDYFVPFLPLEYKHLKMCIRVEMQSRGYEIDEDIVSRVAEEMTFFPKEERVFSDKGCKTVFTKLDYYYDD

SMILES	composite z-score
CC(CO)N1C(=O)[C@@H]2C3C(=O)OCCC=C[C@H]3OC23C=CCN(Cc2ccccc2)C(=O)[C@@H]13 (stereo not given in full)	-0.773 and 0.447
C=CCN(C(=O)C1N(c2c(Cl)cccc2CO)C(=O)C2C(C(=O)O)C3C=CC21O3)C(C)(C)C (stereo not given)	-2.54 and -1.22
O=C1C[C@]2(c3ccc([N+](=O)[O-])cc3)C(=O)N(Cc3ccccc3)c3cc(CO)ccc3[C@H]2N1C1CCCCC1	0.251 and 0.0218
C[C@@H](ON=C1[C@H]2CCn3c(=O)n(-c4ccccc4)c(=O)n3[C@H]2[C@H](O)[C@@H]2O[C@H]12)c1cn([C@H](CO)Cc2ccccc2)nn1	0.185
C=CCN(CCCC)C(=O)C1N(C(C)(C)CO)C(=O)C2C(C(=O)O)C3C=CC21O3 (stereo not given)	-2.92 and -2.18
COC(=O)[C@@]1(Cc2ccccc2)[C@H]2c3cc(C(=O)N(C)C)n(C[C@H](O)CO)c3C[C@H]2CN1C(=O)c1ccccc1	-0.593 and 0.132
C[C@@H]1CN2[C@@H](CC[C@@H](C)[C@@H]2c2ccc(Br)cc2)C(=O)O1	-0.467 and 0.111
COC(=O)C1=C(C)N(Cc2ccccc2)[C@]23O[C@](C(=O)OC)(C(=O)N2[C@@H]1c1ccccc1)[C@@H](C(=O)OC)[C@H]3C(=O)OC	-0.0921 and 0.481
C=CCN(Cc1ccccc1)C(=O)C1N(c2ccc(CCO)cc2)C(=O)C2C(C(=O)O)C3C=CC21O3 (stereo not given)	-2.02 and -4.14
CCOC(=O)C[C@H]1[C@H](OC(=O)c2ccccc2-c2ccccc2)[C@@H](NC(=O)Cc2ccc(OC)cc2)c2cc(OCCCO)ccc2N1C(=O)c1ccc2ccccc2n1	0.0122 and -0.0425
CC(C)CCN1CCc2nc(-c3ccccc3)c3c(c2C1)CO[C@@H](C)C3	0.509
CCOC(=O)[C@@H]1CC=C2CC1C(=O)N1CCC[C@@H]1[C@H]2O[Si](C)(C)C(C)(C)C (stereo not given in full)	-0.408 and -2.35
COC(=O)[C@@]1(Cc2ccc(OC)cc2)[C@H]2c3cc(C(=O)N(C)C)n(Cc4ccc(O)c(OC)c4)c3C[C@H]2CN1C(=O)c1ccccc1	0.934 and 0.0765
CO[C@H]1COC(=O)CC=C[C@H](C)[C@H](OC)COC(=O)[C@@H](C)COC(=O)CC=C[C@@H]1C	0.636 and 0.802
CCOC(=O)C[C@H]1[C@H](OC(=O)c2ccccc2-c2ccccc2)[C@@H](NC(=O)c2ccccc2)c2cc(OCCCO)ccc2N1C(=O)c1ccc2ccccc2n1	0.144 and 0.158
C=CCN(CCCC)C(=O)C1N(c2c(Cl)cccc2CO)C(=O)C2C(C(=O)O)C3C=CC21O3 (stereo not given)	-1.67 and 1.69

biological target: Torsin-1A (Homo sapiens) (UniProt O14656); assay: small-molecule binders of mutant TOR1A in lysate, primary screen, cell lysate, small-molecule microarray, COS7 lysate, 635/667 nm fluorescence (AID 1150); settings: COS7 hTOR1A mutant lysate, 635 nm fluorescence, higher = more signal;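 further: score pools 667 nm emission and signal to noise measuring lysate protein binding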

SMILES	composite z-score
CC(CO)N1C(=O)[C@@H]2C3C(=O)OCCC=C[C@H]3OC23C=CCN(c2ccc(Cl)cc2)C(=O)[C@@H]13 (stereo not given in full)	-2.42 and -1.49
CCOC(=O)NN=C1C[C@@H](O)[C@@H](O)[C@@H]2[C@@H]3C(=O)N(Cc4ccc5c(c4)OCO5)C(=O)[C@@H]3CC[C@@H]12	0.0143
C=CCN(C(=O)C(c1cccs1)N(C(=O)/C=C\C(=O)O)c1ccc(CCO)cc1)C(C)(C)C (stereo not given)	1.56 and -2.14
C=CCN(C(=O)C(c1cccs1)N(C(=O)/C=C\C(=O)O)c1c(Cl)cccc1CO)C(C)(C)C (stereo not given)	-3.15 and -2.91
C=CCN(CCCCC)C(=O)C1N(c2c(Cl)cccc2CO)C(=O)C2C(C(=O)O)C3C=CC21O3 (stereo not given)	-1.09 and -2.63
C=CCN(CCCC)C(=O)C(c1cccs1)N(CCOCCO)C(=O)/C=C\C(=O)O (stereo not given)	1.73 and -0.144
CCCCCN1CC=CC23O[C@@H]4C=CCCOC(=O)C4[C@H]2C(=O)N(C(C)CO)[C@@H]3C1=O (stereo not given in full)	0.128 and -0.904
COC(=O)[C@H](C)NC(=O)CCC1CC(OC(=O)NCCc2ccc(F)cc2)CC2(CCCC(COC(=O)NCCCN3CCCC3=O)O2)O1 (stereo not given in full)	0.268
COC(=O)C1=C(C)N(Cc2ccccc2)C2=C(C(C)=O)C[C@@](O)(C(=O)OC)C(=O)N2[C@@H]1c1ccccc1	1.69 and -0.0069
C=CCN(CCCCC)C(=O)C(c1cccs1)N(C(=O)/C=C\C(=O)O)c1c(Cl)cccc1CO (stereo not given)	-0.23 and -2.06
CC(C)CON=C1C[C@@H](O)[C@@H](O)[C@@H]2[C@@H]3C(=O)N(c4cccc(Oc5ccccc5)c4)C(=O)[C@@H]3CC[C@H]12	0.22
C=CCN(C(=O)C(c1cccs1)N(C(=O)/C=C\C(=O)O)C(C)(C)CO)c1ccc(OC)cc1 (stereo not given)	-0.269 and 1.24
CCCNC(=O)OC[C@H]1O[C@H](CCON=C(C)CCN2CCc3nc(-c4ccccc4)c(-c4ccccc4)cc3C2)C=C[C@@H]1Oc1ccc(OC)cc1	0.302
C=CC[C@@H](O)c1ccc(O)c(F)c1	0.565 and -0.383
C=CCN(Cc1ccccc1)C(=O)C(c1cccs1)N(C(=O)/C=C\C(=O)O)c1c(Cl)cccc1CO (stereo not given)	0.702 and -1.72
CC(C)[Si]1(C(C)C)OCc2cc(CCCc3cc4c(c(CCc5ccccc5)n3)[Si](C(C)C)(C(C)C)OC4)nc(CCc3ccccc3)c21	0.0547 and 0.39
COC(=O)[C@@]1(Cc2ccc(F)cc2)[C@H]2c3cc(C(=O)N4CCCC4)n(Cc4c(CO)[nH]cc(C)c4=O)c3C[C@H]2CN1C(=O)c1ccccc1	0.797 and 0.232
C=CCN(C(=O)C1N(c2ccc(CCO)cc2)C(=O)C2C(C(=O)O)C3C=CC21O3)c1ccc(OC)cc1 (stereo not given)	-0.584 and -1.23
C=CCN(C(=O)C1N(CCOCCO)C(=O)C2C(C(=O)O)C3C=CC21O3)C(C)(C)C (stereo not given)	-2.59 and -1.82
CCOC(=O)c1ccc(NC(=O)O[C@H]2[C@H](OC(=O)Nc3ccccc3)[C@H](OC(=O)Nc3ccccc3)[C@@H](OC)O[C@@H]2CO)cc1	0.592 and 0.568

SMILES	composite z-score
CC(C)=NOCc1ccc(-c2cn([C@@H]3COC[C@H]3O)nn2)cc1	0.162
C[C@@H]1CC[C@H]2C(=O)O[C@H](CN=[N+]=[N-])CN2[C@H]1c1ccc(Br)cc1	0.455 and 0.101
C=CCN1C(=O)[C@]2(O[C@H](CCn3cc(CCO)nn3)[C@@H]([Si](C)(C)c3ccc(OC)cc3)[C@@H]2C)c2cc(N3C(=O)c4cccc5cccc3c45)ccc21	0.398 and 0.254
CC(CO)N1C(=O)[C@@H]2C3C(=O)OCCC=C[C@H]3OC23C=CCN(Cc2ccccc2)C(=O)[C@@H]13 (stereo not given in full)	1.55 and 1.17
C=CCN(C(=O)C1N(c2c(Cl)cccc2CO)C(=O)C2C(C(=O)O)C3C=CC21O3)C(C)(C)C (stereo not given)	-1.62 and -1.73
O=C1C[C@]2(c3ccc([N+](=O)[O-])cc3)C(=O)N(Cc3ccccc3)c3cc(CO)ccc3[C@H]2N1C1CCCCC1	0.22 and -0.0773
C[C@@H](ON=C1[C@H]2CCn3c(=O)n(-c4ccccc4)c(=O)n3[C@H]2[C@H](O)[C@@H]2O[C@H]12)c1cn([C@H](CO)Cc2ccccc2)nn1	0.199
C=CCN(CCCC)C(=O)C1N(C(C)(C)CO)C(=O)C2C(C(=O)O)C3C=CC21O3 (stereo not given)	-2.77 and -2.67
COC(=O)[C@@]1(Cc2ccccc2)[C@H]2c3cc(C(=O)N(C)C)n(C[C@H](O)CO)c3C[C@H]2CN1C(=O)c1ccccc1	0.492 and 0.92
C[C@@H]1CN2[C@@H](CC[C@@H](C)[C@@H]2c2ccc(Br)cc2)C(=O)O1	0.0914 and 0.0837
COC(=O)C1=C(C)N(Cc2ccccc2)[C@]23O[C@](C(=O)OC)(C(=O)N2[C@@H]1c1ccccc1)[C@@H](C(=O)OC)[C@H]3C(=O)OC	-0.107 and 0.299
C=CCN(Cc1ccccc1)C(=O)C1N(c2ccc(CCO)cc2)C(=O)C2C(C(=O)O)C3C=CC21O3 (stereo not given)	-3.2 and -2.45
CCOC(=O)C[C@H]1[C@H](OC(=O)c2ccccc2-c2ccccc2)[C@@H](NC(=O)Cc2ccc(OC)cc2)c2cc(OCCCO)ccc2N1C(=O)c1ccc2ccccc2n1	0.19 and 0.686
CC(C)CCN1CCc2nc(-c3ccccc3)c3c(c2C1)CO[C@@H](C)C3	0.471
CCOC(=O)[C@@H]1CC=C2CC1C(=O)N1CCC[C@@H]1[C@H]2O[Si](C)(C)C(C)(C)C (stereo not given in full)	-0.0943 and -2.33
COC(=O)[C@@]1(Cc2ccc(OC)cc2)[C@H]2c3cc(C(=O)N(C)C)n(Cc4ccc(O)c(OC)c4)c3C[C@H]2CN1C(=O)c1ccccc1	0.692 and 0.318
CO[C@H]1COC(=O)CC=C[C@H](C)[C@H](OC)COC(=O)[C@@H](C)COC(=O)CC=C[C@@H]1C	0.269 and 1.17
CCOC(=O)C[C@H]1[C@H](OC(=O)c2ccccc2-c2ccccc2)[C@@H](NC(=O)c2ccccc2)c2cc(OCCCO)ccc2N1C(=O)c1ccc2ccccc2n1	0.0956 and 0.344
C=CCN(CCCC)C(=O)C1N(c2c(Cl)cccc2CO)C(=O)C2C(C(=O)O)C3C=CC21O3 (stereo not given)	-0.696 and 0.827
